Most compounds without a hit are left out; they make up all but 19% or so of the library.
DT40 TDP1 CPT: DT40-hTDP1 cell growth loss with CPT; 420,000 compounds, 12% hits; Potency, µM (doses to about 46.2 µM), for the others: at the top dose activity change, negative = growth inhibition, usual class: inhibitors; chicken DT40 Tdp1-/-;hTDP1 cells + 20 nM CPT, ATP luminescence, 48 h; AID 686979; note: potency is the fitted concentration of half-maximal effect; nearly all actives have a fitted effect of over 55% in size
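Chicken DT40 Tdp1-/- cells stably complemented with human TDP1 were seeded at 400 cells/well in medium containing 20 nM camptothecin, exposed to pin-transferred compounds, and grown at 37 °C for at least 48 hr. Viability was read as ATP luminescence.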
IL1B secr inh: inflammasome signaling inhibition, IL-1 beta readout | activity change, % at 57.5 µM | THP-1 LPS/ATP IL-1B secretion, AlphaLISA, 16 h; hits give low values | 360,000 compounds, 4.7% hits; in the data active = activity change below about -50%; inconclusive = mostly about -30% to -49%
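Secreted IL-1B measured by AlphaLISA bead assay after 16 h compound exposure of THP-1 cells; compounds (final up to 57.5 uM) added 1 h before LPS (250 ng/mL) and ATP (1.25 mM) stimulation; lower signal means less secretion.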
TDP1 cell noCPT: qHTS for Inhibitors of human tyrosyl-DNA phosphodiesterase 1 (TDP1): qHTS in cells in absence of CPT; Potency, µM (titrated, usually from 46.2 µM), for inactives: at the highest dose activity change, negative = growth inhibition, actives largely listed as inhibitors; 420,000 compounds, 15% hits; DT40 Tdp1-/- hTDP1 cells, no CPT, ATP luminescence, 48 h; note: potency is the fitted concentration of half-maximal effect; nearly all actives have a fitted effect of over 55% in size
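Camptothecin absent (DMSO only). Human TDP1-complemented DT40 knockout cells, 400 cells/well, 37 °C for minimum 48 hr; ATP measured via CellTiter-Glo, 30 min dark incubation, luminescence.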
HT1080-NT tox: kills 2HG-producing HT-1080-NT fibrosarcoma cells. HT-1080-NT fibrosarcoma viability, CellTiter-Glo ATP luminescence, 48 h. Potency, µM (highest dose often 46.1 µM), for the others: at the highest dose activity, negative = less viability, most hits filed as cytotoxic. 360,000 compounds, 1.6% hits;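 note: NT is the 2HG producing partner of a matched IDH1 knockdown line; potency is the fitted concentration of half-maximal effect; 0% = DMSO-treated cells and -100% = media-only wells without cells; nearly all actives have a fitted effect of over 55% in size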
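Viability of the 2HG-overproducing fibrosarcoma line after 48 hours of compound exposure at 37 degrees C was determined by luminescence with CellTiter-Glo, and concentration-effect curves were then fitted and categorized.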
HT1080 IDH1KD tx: toxicity to HT-1080 IDH1 knockdown cells (counter line). HT-1080 IDH1 knockdown viability, ATP luminescence, 48 h. 360,000 compounds, 2% hits. AID 686971. Potency, µM (series often up to 46.1 µM), for the others: at the highest dose activity, negative = toxicity, actives largely listed as cytotoxic;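 note: potency is the fitted concentration of half-maximal effect; 0% = DMSO wells and -100% = cell-free medium wells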
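HT-1080-IDH1KD cells (IDH1 knocked down), 750/well in RPMI with 5% FBS, treated with compound 48 h at 37 degrees C. Viability by CellTiter-Glo luminescence, normalised to DMSO and no-cell wells; concentration-response curves classed.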
Numbers without * were called inactive; u = inconclusive; x = no result given; [ ] = another dose, or the depositor's remark. Unless noted, calls come from the whole dose curve; as a rule, active = well fitted curve in the direction sought with a large enough effect; inconclusive = small, poorly fitted or top-dose-only effect, or another doubt; inactive = no such curve, though single readings can be large; an effect the other way counts as inactive or inconclusive. Unless noted, % is set by controls: 0 for no effect and ±100 for the full control effect.

SMILES	DT40 TDP1 CPT	IL1B secr inh	TDP1 cell noCPT	HT1080-NT tox	HT1080 IDH1KD tx
CCc1nc2cc(C(=O)N3CCC[C@H]3C(=O)OC)cc(NC(=O)c3ccccc3OC)c2n1C	18%[9.04 µM]	x	-21%	x	x
Cc1ccc2nc(NCCc3ccccc3)c3nncn3c2c1	-17%	-21	-21%	2%	3%
COc1ccc(-c2csc(NC(=O)CSc3nc4ccccc4c(=O)[nH]3)n2)cc1	u	64	u	18µM*	16µM*
CC(C)c1nc(SCC(=O)N2CCCC2)c2ccccc2n1	-9%	u	u	-7%	-29%
Cc1cc(OC(C)C(=O)N(Cc2ccco2)Cc2ccccc2F)cc(C)c1Cl (stereo not drawn)	21µM*	x	13µM*	x	x
CCOc1cccc2sc(N(CCCN(C)C)C(=O)Cc3ccccc3)nc12	-3%	-26	22%	3%	1%
CCOc1ccc(S(=O)(=O)N2CCN(c3nc(-c4ccccc4)nc4ccccc34)CC2)cc1	5%	x	-16%	14%	13%
COc1cccc(NC(=O)CN(C2=NC3CS(=O)(=O)CC3S2)c2cccc(C)c2)c1 (stereo not drawn)	8%	-65*	u	-11%	3%
CCN(CC)S(=O)(=O)c1ccc(/C=C/C(=O)Nc2ccc(F)cc2F)cc1	u	-4	13µM*	-3%	-20%
O=C(/C=C/c1ccc(O)cc1)c1ccccc1O	26µM*	x	15µM*	x	x
O=C(N/N=C/c1ccccc1O)c1cccc2ccccc12	5.8µM*	98	4.1µM*	u	9.2µM*
O=C(CSc1c2c(nc3ccc(Cl)cc13)CCCC2)N1CCN(c2ccc(Cl)cc2)CC1	12µM*	x	16µM*	x	x
Cn1ccc2c(N3CCCCCC3)cc3c(c21)C1CCC3O1 (stereo not drawn)	21µM*	10	u	-4%	u
O=S(=O)(Cc1ccc(Cl)cc1)Nc1ccc2c(c1)OCO2	u	-53*	u	0%	0%
CCOC(=O)c1c(C)[nH]c(N=Nc2ccccc2)c1C	u	-3	23µM*	u	u
CC1=CC=CN2C1=NC(=O)CC2(C)C(=O)N(CC(=O)NC1CCCC1)c1cc(C)cc(C)c1 (stereo not drawn)	-3%	-4	1%	3%	2%
O=C(Nc1ccc(CN2CCCCC2)cc1)Nc1ccccc1Cl	u	u	u	-18%	-4%
Cc1ccc(-c2nc3cccnc3s2)cc1NS(=O)(=O)c1cccs1	-20%	19	u	-14%	-9%
CCOC(=O)c1c(C)oc2nc(C)nc(NCCc3ccc(Cl)cc3)c12	u	x	13µM*	x	x
COc1ccc(Nc2c(-c3ccc(C)o3)nc3ccccn23)cc1	u	x	u	1%	4%
CN(C)S(=O)(=O)c1cccc(C(=O)Nc2cc(Cl)cc(Cl)c2)c1	u	u	18µM*	u	u
O=C(Nc1ccc2c(c1)OCCO2)C1c2ccccc2OCC(=O)N1Cc1ccco1 (stereo not drawn)	-13%	0	-23%	1%	0%
O=C(NC(=S)Nc1ccccc1N1CCCC1)c1cccs1	16µM*	29	15µM*	-7%	-3%
COc1ccccc1N1CCN(S(=O)(=O)CCNC(=O)COc2ccccc2)CC1	u	-18	u	1%	-1%
CN(CCC#N)C(=O)COC(=O)c1ccccc1OCc1ccccc1Cl	3%	5	-14%	1%	2%
O=C(O)CCCCCN1C(=O)/C(=C/c2ccncc2)SC1=S	23µM*	-98*	23µM*	0%	-5%
CCCCCCCNC(=O)C1(CC2CC(c3ccc(Cl)cc3)=NO2)CCNCC1 (stereo not drawn)	8.2µM*	-84*	10µM*	-3%	-24%
O=C(Nc1ccc2oc(=O)ccc2c1)c1ccc(-c2cccc(Cl)c2)o1	8.2µM*	-27	u	12%	16%
